Assay outcomes from PubChem.
IDE exosite FP – exo-site inhibitors of human insulin-degrading enzyme; purified IDE, FL-6b probe fluorescence polarization; hits give low values; z-score at 20 µM; 17,000 compounds, 6.3% hits; AID 1259349;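 active = z-score of -3 or lower, meaning strong loss of probe binding signal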;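 note: His-tagged human IDE residues 42-1019 made in E. coli with 30 nM FL-6b probe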
Target sequence (P14735 42-1019 limits assumed): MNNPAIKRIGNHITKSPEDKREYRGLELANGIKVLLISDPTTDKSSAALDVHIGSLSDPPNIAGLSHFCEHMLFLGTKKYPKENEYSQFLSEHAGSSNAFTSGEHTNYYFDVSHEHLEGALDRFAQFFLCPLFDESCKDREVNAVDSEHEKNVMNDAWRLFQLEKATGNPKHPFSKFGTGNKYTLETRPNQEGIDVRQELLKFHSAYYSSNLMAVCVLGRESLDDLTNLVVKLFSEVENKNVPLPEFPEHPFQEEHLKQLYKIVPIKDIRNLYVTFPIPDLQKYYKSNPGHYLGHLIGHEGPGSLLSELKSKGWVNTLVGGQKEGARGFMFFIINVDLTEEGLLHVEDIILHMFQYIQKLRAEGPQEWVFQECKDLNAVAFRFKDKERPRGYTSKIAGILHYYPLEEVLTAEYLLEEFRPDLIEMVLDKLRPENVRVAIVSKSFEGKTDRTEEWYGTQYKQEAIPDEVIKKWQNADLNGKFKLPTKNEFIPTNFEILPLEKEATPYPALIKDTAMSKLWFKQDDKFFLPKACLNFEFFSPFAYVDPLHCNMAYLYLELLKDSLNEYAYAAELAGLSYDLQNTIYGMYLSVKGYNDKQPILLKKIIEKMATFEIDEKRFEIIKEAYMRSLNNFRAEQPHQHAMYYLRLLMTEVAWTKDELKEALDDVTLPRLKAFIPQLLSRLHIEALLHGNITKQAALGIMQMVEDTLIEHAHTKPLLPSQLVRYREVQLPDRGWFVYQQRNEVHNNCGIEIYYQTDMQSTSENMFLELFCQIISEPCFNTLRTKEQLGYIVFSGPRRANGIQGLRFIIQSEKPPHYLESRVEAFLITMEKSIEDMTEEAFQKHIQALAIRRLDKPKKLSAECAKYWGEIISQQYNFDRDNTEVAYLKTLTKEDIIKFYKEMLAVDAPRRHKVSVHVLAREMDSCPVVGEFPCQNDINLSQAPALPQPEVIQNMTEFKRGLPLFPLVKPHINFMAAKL
The depositor's hits bear a star. The entries come from a sample that favours hits as a whole.

SMILES	IDE exosite FP
O=C(NC1CCCC1)N1CCCCN2[C@H](CO)[C@H](c3ccc(-c4ccncc4)cc3)[C@H]2C1	4.5
O=C(c1ccccc1F)N1CC(=O)N2[C@H](C1)[C@@H](c1ccc(-c3ccccc3)cc1)[C@@H]2CO	-3.2*
COc1cccc(-c2ccc([C@H]3[C@H]4CN(C(=O)c5ccc(F)cc5)CCCCN4[C@H]3CO)cc2)c1	1.4
COc1ccc(CN2CC3(CCN(C(=O)Cc4ccncc4)CC3)c3c([nH]c4cc(OC)ccc34)[C@@H]2CO)cc1	-3.1*
O=C(CC1CC1)N1CC(=O)N2[C@H](CO)[C@H](c3ccc(C#Cc4cccc(F)c4)cc3)[C@H]2C1	-3.9*
COCC(=O)N1CC(=O)N2[C@H](CO)[C@H](c3ccc(C#CC4CCCCC4)cc3)[C@@H]2C1	1.8
CN(C)C(=O)c1ccc(-c2ccc(C3[C@@H]4CN(C(=O)c5ccccn5)C[C@H]3N4)cc2)cc1 (stereo not given in full)	1.1
CCCC#Cc1ccc([C@H]2[C@H](CO)N3CCCCN(Cc4cncnc4)C[C@@H]23)cc1	2.3
CN(C)C(=O)c1ccc(-c2ccc([C@H]3[C@@H](CO)N4CCCCN(C(=O)C5CC5)C[C@H]34)cc2)cc1	3.7
CCCNC(=O)N1CC2(CCN(S(=O)(=O)CC)CC2)c2c([nH]c3cc(OC)ccc23)[C@@H]1CO	-1.9
Cc1ccccc1-c1ccc([C@@H]2[C@@H](CO)N3CCCCN(C(=O)Nc4ccccc4)C[C@@H]23)cc1	1.2
CN1C(=O)c2cc(NS(C)(=O)=O)ccc2OC[C@H]2O[C@H](CC(=O)N3CCOCC3)CC[C@H]21	-1
CN(C)C(=O)c1cccc(-c2ccc([C@H]3[C@@H](CO)N4CCCCN(Cc5cccnc5)C[C@H]34)cc2)c1	0.12
CO[C@H]1CC[C@H]2CCOc3ccc(C#N)cc3C(=O)N(C)[C@@H](C)C(=O)N(C)C[C@@H]1O2	2
COC(=O)c1ccc(CN2CC(=O)N3[C@H](CO)[C@H](c4ccc(Br)cc4)[C@@H]3C2)cc1	-0.79
CO[C@H](C(=O)N(C)C[C@H]1OCc2ccccc2-c2ccccc2C(=O)N([C@H](C)CO)C[C@H]1C)c1ccccc1	-0.36
CC(C)NC(=O)N1CCCCN2[C@@H](CO)[C@H](c3ccc(Br)cc3)[C@@H]2C1	2.7
CCCNC(=O)C[C@H]1CC[C@@H]2[C@H](COC[C@@H](O)CN2C(=O)Nc2ccc(Cl)c(Cl)c2)O1	1.3
O=C(C[C@@H]1C[C@H]2c3cc(NS(=O)(=O)c4ccc(F)cc4)ccc3O[C@H]2[C@H](CO)O1)NCc1cccnc1	0.03
COc1ccc2c3c([nH]c2c1)[C@@H](CO)N(C(=O)Nc1ccc(F)cc1)CC31CCN(C(=O)Cc2ccncc2)CC1	-0.84
C[C@@H]1CN([C@@H](C)CO)C(=O)CCCn2nncc2CO[C@@H]1CN(C)C(=O)Nc1ccc(-c2cccs2)cc1	-0.93
O=C(Nc1ccccc1)[C@@H]1[C@@H](CO)[C@@H]2Cn3c(ccc(C4=CCCCC4)c3=O)[C@@H]2N1Cc1cocn1	0.45
O=C(C1CCCC1)N1CC(=O)N2[C@H](C1)[C@H](c1ccc(Br)cc1)[C@@H]2CO	2.9
O=C(C1CCC1)N1CC(=O)N2[C@H](CO)[C@H](c3ccc(Br)cc3)[C@@H]2C1	-1.3
Cc1cccc(-c2ccc([C@H]3[C@@H](CO)N4C(=O)CN(C(=O)c5cnccn5)C[C@H]34)cc2)c1	-12*
SMILES	IDE exosite FP
COCC#Cc1ccc([C@H]2[C@@H](CO)N3CCCCN(C(=O)COC)C[C@@H]23)cc1	4.1
O=C(c1ccccc1F)N1CC(=O)N2[C@H](CO)[C@@H](c3ccc(-c4ccccc4)cc3)[C@@H]2C1	-2.9
O=C(c1ccc(F)cc1)N1CC(=O)N2[C@H](CO)[C@H](c3ccc(C#CC4CC4)cc3)[C@@H]2C1	2.2
Cc1ccc(-c2ccc([C@H]3[C@@H](CO)N4C(=O)CN(C(=O)c5cccnc5)C[C@H]34)cc2)cc1	-3.1*
COCC(=O)N1CC(=O)N2[C@H](C1)[C@H](c1ccc(C#CCc3ccccc3)cc1)[C@@H]2CO	1.2
O=C(C[C@H]1C[C@H]2c3cc(NS(=O)(=O)c4ccccc4)ccc3O[C@H]2[C@@H](CO)O1)NCC(F)(F)F	-0.78
CO[C@@H](CN(C)C(=O)c1ccc2c(c1)OCO2)[C@H](C)CN([C@@H](C)CO)S(=O)(=O)c1ccc(Cl)cc1	-0.36
CN1CCCCN2[C@H](CO)[C@@H](c3ccc(C#CC4(O)CCCC4)cc3)[C@@H]2C1	0.89
O=C(Nc1ccc(F)cc1)N1CC(=O)N2[C@H](C1)[C@H](c1ccc(C#Cc3cccnc3)cc1)[C@@H]2CO	-1.6
COc1cccc(C#Cc2ccc([C@H]3[C@@H](C#N)N(C(=O)c4ccccn4)[C@@H]3CO)cc2)c1	-1.1
Cc1ccccc1-c1ccc([C@H]2[C@@H](CO)N3CCCCN(S(C)(=O)=O)C[C@H]23)cc1	-7.7*
O=C(c1cccc(F)c1)N1CC(=O)N2[C@H](CO)[C@@H](c3ccc(-c4ccccc4)cc3)[C@H]2C1	0.81
O=C(Cc1ccccn1)N1CC(=O)N2[C@H](CO)[C@H](c3ccc(C#CCC4CCCC4)cc3)[C@H]2C1	1.4
O=C(Cc1ccncc1)Nc1ccc2c(c1)[C@H]1C[C@@H](CC(=O)N3CCc4ccccc4C3)O[C@@H](CO)[C@H]1O2	-1.8
